The values that follow come from PubChem BioAssay (EPA / NIEHS).

Where “and” joins values, the source holds several entries; their conditions need not be identical. Equal entries are not always repeated. Results filed as inconclusive are left out. Where a structure was tested more than once in an assay, its records may differ in their call. Calls of active or inactive are those of the source. The calls were made as follows, unless noted: active = hit-call score of the fitted dose curve at least 0.9, where 1 is the maximum; inconclusive = response in the unintended direction; inactive = score below 0.9.

Read-out in experiment [1]: ABC Transporter (ABCB11), ABCB11 (gene 8647)
Nature of the experiment: CLD_ABCB11_48hr: CellzDirect (CLD) Gene Expression Assay for ABC Transporter (ABCB11) at 48 hours (AID 2283697). A digest of the protocol:
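Induction of ABCB11 mRNA relative to 0.2% DMSO, measured at 48 h by qNPA chemiluminescence. Cultured human hepatocytes (two donors) received fresh dosing solutions at several concentrations on two consecutive days.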

Read-out in experiment [2]: Cytochrome P450 3A4 (Homo sapiens) (UniProt P08684)
Nature of the experiment: CLD_CYP3A4_48hr: CellzDirect (CLD) Gene Expression Assay for xenobiotic metabolism (CYP3A4) at 48 hours (AID 2283698). The essentials: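 CYP3A4 induction read by qNPA chemiluminescence after 48 h, with fresh dosing solutions on consecutive days, in cultured human hepatocytes (two donors). Vehicle 0.2% DMSO as baseline; microscopy-based cytotoxicity annotated yes/no alongside data.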

Read-out in experiment [3]: Cytochrome P450 2B6 (Homo sapiens) (UniProt P20813)
Put plainly: CLD_CYP2B6_48hr: CellzDirect (CLD) Gene Expression Assay for xenobiotic metabolism (CYP2B6) at 48 hours (AID 2283699).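 Also: actives raise transcript level above DMSO so potency reflects induction.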 A digest of the protocol: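 CYP2B6 transcript induction, read by quantitative nuclease protection (S1 digestion, chemiluminescent detection) 48 h after dosing, is fitted upward against 0.2% DMSO. Cultured human liver primary cells, two donor preparations, received fresh chemical daily over multiple concentrations.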

Read-out in experiment [4]: xenobiotic metabolism (CYP1A2), CYP1A2 (gene 1544)
Put plainly: CLD_CYP1A2_48hr: CellzDirect (CLD) Gene Expression Assay for xenobiotic metabolism (CYP1A2) at 48 hours (AID 2283703). A digest of the protocol:
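Cytotoxicity was flagged yes/no from morphology, while CYP1A2 transcript induction was detected by qNPA chemiluminescence after a 48-hour exposure. Human primary hepatocyte cultures from separate donors received fresh dosing solutions daily over two days, with 0.2% DMSO as vehicle and baseline.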

Read-out in experiment [5]: xenobiotic metabolism (CYP1A1), CYP1A1 (gene 1543)
Put plainly: CLD_CYP1A1_48hr: CellzDirect (CLD) Gene Expression Assay for xenobiotic metabolism (CYP1A1) at 48 hours (AID 2283705). A digest of the protocol: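 CYP1A1 transcript measured by quantitative nuclease protection (chemiluminescent) 48 h after two daily treatments of human hepatocyte cultures, versus 0.2% DMSO. Morphology-based cytotoxicity flags accompany data; two donor preparations used.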

Experiment [6] can be described thus: CEETOX_H295R_MTT_cell_viability: Viability Assessment in the CeeTox HT-H295R MTT Assay (AID 2283718; active = hit-call score of the fitted dose curve at least 0.9, where 1 is the maximum; inactive = score below 0.9;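 as to AC50: curve fitted both ways so AC50 may mark viability loss or gain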). A digest of the protocol:
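Human H295R adrenal cells, prestimulated 48 h with 10 uM forskolin, were exposed 48 h to chemicals in 0.1% DMSO. Viability was measured in the same wells by MTT (0.5 mg/ml, 4 h, 37 C), absorbance 570/650 nm, as percent of controls.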

A short description of experiment [7]: Tanguay_ZF_120hpf_ActivityScore_legacy: (Legacy) Oregon State University Tanguay Lab 120 Hour Post-fertilization zebrafish Assay Score for Activity (AID 2283742).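 As to AC50: dechorionated Tropical 5D wild-type zebrafish embryos held singly per well.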 A digest of the protocol:
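Dechorionated 5D embryos, one per well, static exposure 6–120 hpf, 28C, sealed and dark; final DMSO 0.64% (vol/vol). Brightfield binary scoring of mortality plus 18 endpoints; gain-of-signal fit versus DMSO baseline.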

Read-out in experiment [8]: glucuronosyltransferase (UGT1A1), UGT1A1 (gene 54658)
Nature of the experiment: CLD_UGT1A1_24hr: CellzDirect (CLD) Gene Expression Assay for glucuronosyltransferase (UGT1A1) at 24 hours (AID 2283696). The essentials: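 UGT1A1 transcript induction was measured by quantitative nuclease protection assay (chemiluminescence) in human hepatocyte cultures 24 h after daily fresh dosing, with 0.2% DMSO as vehicle and baseline.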

Read-out in experiment [9]: Cytochrome P450 2C19 (Homo sapiens) (UniProt P33261)
Nature of the experiment: CLD_CYP2C19_48hr: CellzDirect (CLD) Gene Expression Assay for xenobiotic metabolism (CYP2C19) at 48 hours (AID 2283700).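 Also: fitted upward so actives raise CYP2C19 mRNA above the 0.2% DMSO vehicle.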 The essentials:
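CYP2C19 mRNA induction read by chemiluminescent quantitative nuclease protection assay after 48 h, with fresh compound added daily for two days to cultured human liver hepatocytes. Activity fitted upward against 0.2% DMSO vehicle.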

Experiment [10] is described as follows: STM_H9_CystineISnorm_perc: Stemina devTOX quickPredict H9 human embryonic stem cell (hESC)-based Assay for Cystine (CYSS) Metabolite Biomarker, Normalized (AID 2283713; active = hit-call score of the fitted dose curve at least 0.9, where 1 is the maximum; inactive = score below 0.9). A digest of the protocol:
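Cells are held undifferentiated and treated for 72h, receiving fresh medium with compound every 24h. Cystine secreted during the final day is quantified by UPLC-HRMS against a labeled spike-in, then expressed relative to the DMSO vehicle median.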

Read-out in experiment [11]: HMG-CoA synthase (HMGCS2), HMGCS2 (gene 3158)
Put plainly: CLD_HMGCS2_48hr: CellzDirect (CLD) Gene Expression Assay for HMG-CoA synthase (HMGCS2) at 48 hours (AID 2283711). A digest of the protocol:
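mRNA induction read by qNPA chemiluminescence, 48 h after dosing. Cultured primary human liver cells (two donor preparations) received fresh compound daily over two days against 0.2% DMSO vehicle; morphology-based cytotoxicity noted alongside.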

Experiment [12] is described as follows: STM_H9_OrnCyssISnorm_ratio: Stemina devTOX quickPredict H9 human embryonic stem cell (hESC)-based Assay for Ornithine (ORN):Cystine (CYSS) Ratio (AID 2283714). The essentials: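 UPLC-HRMS of spent media: ORN/CYSS ratio of internal-standard-normalized percentages, DMSO (0.1%) baseline. Pluripotent H9 hESCs, 72h exposure, daily re-dosing with fresh media; last 24h media collected.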

The nature of experiment [13]: ArunA_CellTiter_hNC: Viability Assessment in the ArunA Biomedical's Oris Neural Crest (hNC) Cell Migration Assay (AID 2283752). The essentials: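 Seed 60,000 hNC cells per well onto Matrigel in basal growth medium containing LIF and bFGF. Incubate 16 h at 37C. Replace with test medium containing chemical for 72 h, then assess viability by CellTiter Aqueous One.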
Experiment [14] can be described thus: ArunA_CellTiter_hNP: Viability Assessment in the ArunA Biomedical's Oris Neural Crest (hNC) Cell Migration Assay (AID 2283753). A digest of the protocol:
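Viability read with CellTiter 96 Aqueous One after 72 h chemical exposure of human hNP1 neuroprogenitors, which were plated on Matrigel in LIF/bFGF medium 16 h beforehand. Endpoint fitted in positive direction relative to DMSO.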

Experiment [15] is described as follows: ArunA_Migration_hNP: ArunA Biomedical's Oris Neuroprogenitor (hNP) Cell Migration Assay (AID 2283754). A digest of the protocol: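 Readout is calcein-AM fluorescence (ex494/em517) of cells migrating into the detection zone, relative to DMSO. hNP1 cells (H9-derived) grown on Matrigel behind stoppers 16 h, then stoppers pulled and chemical applied 72 h; cytochalasin D as control.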

Experiment [16] is described as follows: ArunA_Migration_hNC: ArunA Biomedical's Oris Neural Crest (hNC) Cell Migration Assay (AID 2283755). A digest of the protocol: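 Calcein-AM fluorescence (ex494 nm/em 517 nm) in the stopper-defined detection zone quantifies migration of hNC cells after 72 h chemical exposure; 60,000 cells/well plated on Matrigel with LIF and bFGF, 16 h pre-incubation. DMSO baseline.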

A short description of experiment [17]: ArunA_NOG_NucleusCount: ArunA Biomedical's Neurite Outgrowth (NOG) Assay for Nucleus Count (AID 2283756). A digest of the protocol:
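Viable neuron count, from Hoechst nuclei passing size and intensity gates, imaged at 20x on differentiated H9-derived human neurons. Exposure lasted 48 h from seeding; activity was scored relative to DMSO.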

Cytochrome P450 2C19 (Homo sapiens), sequence (P33261 whole entry, looked up): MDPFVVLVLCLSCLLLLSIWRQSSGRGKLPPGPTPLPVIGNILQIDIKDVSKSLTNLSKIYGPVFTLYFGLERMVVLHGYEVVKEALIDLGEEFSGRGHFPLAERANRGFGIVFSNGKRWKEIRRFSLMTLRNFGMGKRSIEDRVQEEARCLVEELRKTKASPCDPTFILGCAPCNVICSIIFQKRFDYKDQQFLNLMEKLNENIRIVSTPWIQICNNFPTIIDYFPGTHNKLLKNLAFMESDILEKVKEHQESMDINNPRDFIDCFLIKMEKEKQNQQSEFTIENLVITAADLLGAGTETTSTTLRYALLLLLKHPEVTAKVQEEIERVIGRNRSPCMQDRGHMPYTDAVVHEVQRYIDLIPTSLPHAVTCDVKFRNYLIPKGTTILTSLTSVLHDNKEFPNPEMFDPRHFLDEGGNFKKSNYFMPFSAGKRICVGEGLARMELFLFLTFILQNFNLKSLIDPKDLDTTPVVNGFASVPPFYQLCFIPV
Cytochrome P450 3A4 (Homo sapiens), sequence (P08684 whole entry, looked up): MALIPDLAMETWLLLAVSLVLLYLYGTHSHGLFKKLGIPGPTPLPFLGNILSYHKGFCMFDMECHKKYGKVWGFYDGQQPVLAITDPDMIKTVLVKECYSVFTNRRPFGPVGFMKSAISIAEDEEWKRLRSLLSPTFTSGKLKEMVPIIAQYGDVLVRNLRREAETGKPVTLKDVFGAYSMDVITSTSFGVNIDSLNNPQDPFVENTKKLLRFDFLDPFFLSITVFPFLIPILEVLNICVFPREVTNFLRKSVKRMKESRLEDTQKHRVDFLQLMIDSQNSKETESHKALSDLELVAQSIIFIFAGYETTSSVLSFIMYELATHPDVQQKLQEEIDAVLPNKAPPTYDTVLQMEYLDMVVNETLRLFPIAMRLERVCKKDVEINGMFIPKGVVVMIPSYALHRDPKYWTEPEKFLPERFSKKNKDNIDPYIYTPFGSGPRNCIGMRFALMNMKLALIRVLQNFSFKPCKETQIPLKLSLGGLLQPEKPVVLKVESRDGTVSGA

In the case of `CCCN(CCC)c1c([N+](=O)[O-])cc(C(F)(F)F)cc1[N+](=O)[O-]`, the outcome in experiment [1], in experiment [6] and in [7] was inactive. Further, the AC50 is 8.57 µM (active) in experiment [2], 1.37 µM (active) in [3], 9.22 µM (active) in experiment [4] and 15.3 µM (active) in experiment [5].
Turning to `CCN(CC)C(=O)SCc1ccc(Cl)cc1`, the call in experiment [8], in experiment [9], in experiment [4], in experiment [5], in experiment [6] and in [7] was inactive. Further, the half-maximal activity concentration (AC50) in experiment [2] and in experiment [3] was 20 µM (active) throughout.
Take `CCOCN(C(=O)CCl)c1c(C)cccc1CC`: the compound was called inactive in experiment [1], in experiment [4] and in experiment [10]. Also, the AC50 in experiment [2] is 2.16 µM (active); in experiment [3], 0.509 µM (active); in experiment [5], 1.85 µM (active); in [7] it was 46 µM (active).
For the compound `CC1(C)C(C=C(Cl)Cl)C1C(=O)OC(C#N)c1ccc(F)c(Oc2ccccc2)c1` (stereo not given), the AC50 is 6.91 µM (active) in experiment [2] and 7.55 µM (active) in experiment [3]. For the same compound, the compound was classed as inactive in [9], in experiment [4], in experiment [5], in [11], in experiment [10] and in experiment [6]. Moreover, the outcome in experiment [7] was inactive.
As to `N#Cc1c(Cl)c(Cl)c(Cl)c(C#N)c1Cl`, the call in experiment [1], in experiment [9], in experiment [4], in experiment [5] and in experiment [6] was inactive. Besides, the AC50 is 0.000914 µM (active) in [2], 0.000962 µM (active) in [3] and 45 µM (active) in experiment [7].
On to `CNC(=O)/C=C(\C)OP(=O)(OC)OC`, for which the result in experiment [1], in [3], in [9], in experiment [4], in experiment [5] and in experiment [11] was inactive. Further, the call in experiment [6] and in experiment [7] was inactive. For the same compound, in experiment [2], the concentration at half-maximal activity (AC50) was 1.9 µM (active).
With `CC(C)(C)C(O)/C(=C\c1ccc(Cl)cc1Cl)n1cncn1` (stereo not given), the outcome in experiment [8] and in [6] was inactive. The AC50 was 1.9 µM (active) in experiment [2]; 0.983 µM (active) in experiment [3]; 3.7 µM (active) in experiment [4]; 20 µM (active) in [5]; 79.6 µM (active) in [10]; 74.4 µM (active) in [12]. For the same compound, the concentration at half-maximal activity (AC50) in [7] was 94.2 µM (active).
For `O=C(NC(=O)c1c(F)cccc1F)Nc1ccc(OC(F)(F)C(F)OC(F)(F)F)c(Cl)c1` (stereo not given), the result in [1], in experiment [2], in [3], in experiment [9], in experiment [4] and in [11] was inactive. The outcome in [10] and in [7] was inactive. Besides, the half-maximal activity concentration (AC50) in experiment [6] is 1.97 µM (active).
Turning to `Oc1cc(Cl)ccc1Oc1ccc(Cl)cc1Cl`, the compound was classed as inactive in [1], in experiment [2], in experiment [9], in [4], in [5] and in experiment [6]. Moreover, the outcome in experiment [7], in experiment [13], in experiment [14], in [15], in [16] and in experiment [17] was inactive. For the same compound, the AC50 was 0.0058 µM (active) in [11]; 81.2 µM (active) in experiment [10]; 75.8 µM (active) in experiment [12]; 0.0234 µM (active) in experiment [6]; 41.4 µM (active) and 46.5 µM (active) in experiment [7].
`COP(=O)(OC)OC=C(Cl)Cl`: the call in [1], in [2], in experiment [3], in experiment [9], in [4] and in [5] was inactive. Besides, the outcome in experiment [7] was inactive.

For orientation: AC50 means the concentration giving half of the maximal activity seen.
